Results on 35 compounds are retold here after PubChem BioAssay (Tox21).

In experiment [1] the target is Cytochrome P450 2C19 (Homo sapiens) (UniProt P33261). Kind of experiment: Cytochrome P450 Family 2 Subfamily C Member 19 (CYP2C19) small molecule antagonists: luciferase reporter qHTS assay (AID 1671197). Also: nearly all actives have a fitted effect of over 65% in size. As to activity change, negative = inhibition: series mostly up to about 120 µM. In short, it runs like this: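 Inhibition of CYP2C19 was scored from loss of luminescence in a P450-Glo proluciferin substrate assay, NADPH-started and run 1 h at 37C, with ketoconazole as positive control.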
Cytochrome P450 2C19 (Homo sapiens), sequence (P33261 whole entry, looked up): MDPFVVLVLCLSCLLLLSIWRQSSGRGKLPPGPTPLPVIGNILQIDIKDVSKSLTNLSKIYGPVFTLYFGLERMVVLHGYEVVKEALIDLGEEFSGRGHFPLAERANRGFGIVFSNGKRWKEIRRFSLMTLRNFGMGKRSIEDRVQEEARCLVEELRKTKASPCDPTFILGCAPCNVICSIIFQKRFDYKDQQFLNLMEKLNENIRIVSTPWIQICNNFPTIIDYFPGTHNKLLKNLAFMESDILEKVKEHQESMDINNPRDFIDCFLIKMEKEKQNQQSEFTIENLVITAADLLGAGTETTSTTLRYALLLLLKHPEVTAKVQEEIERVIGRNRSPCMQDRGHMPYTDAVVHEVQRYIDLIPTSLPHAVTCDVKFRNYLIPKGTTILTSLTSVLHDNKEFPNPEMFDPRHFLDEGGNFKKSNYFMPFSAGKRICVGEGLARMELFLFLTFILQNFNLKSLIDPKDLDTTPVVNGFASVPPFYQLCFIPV

For experiment [2], the target named is Cytochrome P450 2C9 (Homo sapiens) (UniProt P11712). The experiment in a line: Cytochrome P450 Family 2 Subfamily C Member 9 (CYP2C9) small molecule antagonists: luciferase reporter qHTS assay (AID 1671198). Also: nearly all actives have a fitted effect of over 50% in size. As to activity change, negative = inhibition: series mostly up to about 120 µM. The gist of the method:
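Enzyme-substrate mix preincubated with compound 10 min at room temperature; reaction started with NADPH regeneration solution, 1 h 37C. Luminescent luciferin product read after 20 min detection reagent.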
Background: In a reporter assay the amount or activity of a reporter protein is the signal.

The target of experiment [3] is Voltage-gated inwardly rectifying potassium channel KCNH2 (Homo sapiens) (UniProt Q12809). The experiment in a line: Human Ether-a-go-go-Related Gene (hERG) channel small molecule antagonists: fluorescence cell-based qHTS assay (AID 1671200). Also: nearly all actives have a fitted effect of over 50% in size.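 As to activity change, negative = inhibition: hERG-expressing U2OS cells given a thallium stimulus after FluxOR II dye loading; series mostly up to about 77 µM.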 The gist of the method: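 First, 1000 cells per well are seeded and cultured overnight at 37 C. Next, FluxOR II dye is loaded for 1 h at room temperature, protected from light. After 10 more minutes, stimulus is added and fluorescence is read.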
Voltage-gated inwardly rectifying potassium channel KCNH2 (Homo sapiens), sequence (Q12809 whole entry, looked up): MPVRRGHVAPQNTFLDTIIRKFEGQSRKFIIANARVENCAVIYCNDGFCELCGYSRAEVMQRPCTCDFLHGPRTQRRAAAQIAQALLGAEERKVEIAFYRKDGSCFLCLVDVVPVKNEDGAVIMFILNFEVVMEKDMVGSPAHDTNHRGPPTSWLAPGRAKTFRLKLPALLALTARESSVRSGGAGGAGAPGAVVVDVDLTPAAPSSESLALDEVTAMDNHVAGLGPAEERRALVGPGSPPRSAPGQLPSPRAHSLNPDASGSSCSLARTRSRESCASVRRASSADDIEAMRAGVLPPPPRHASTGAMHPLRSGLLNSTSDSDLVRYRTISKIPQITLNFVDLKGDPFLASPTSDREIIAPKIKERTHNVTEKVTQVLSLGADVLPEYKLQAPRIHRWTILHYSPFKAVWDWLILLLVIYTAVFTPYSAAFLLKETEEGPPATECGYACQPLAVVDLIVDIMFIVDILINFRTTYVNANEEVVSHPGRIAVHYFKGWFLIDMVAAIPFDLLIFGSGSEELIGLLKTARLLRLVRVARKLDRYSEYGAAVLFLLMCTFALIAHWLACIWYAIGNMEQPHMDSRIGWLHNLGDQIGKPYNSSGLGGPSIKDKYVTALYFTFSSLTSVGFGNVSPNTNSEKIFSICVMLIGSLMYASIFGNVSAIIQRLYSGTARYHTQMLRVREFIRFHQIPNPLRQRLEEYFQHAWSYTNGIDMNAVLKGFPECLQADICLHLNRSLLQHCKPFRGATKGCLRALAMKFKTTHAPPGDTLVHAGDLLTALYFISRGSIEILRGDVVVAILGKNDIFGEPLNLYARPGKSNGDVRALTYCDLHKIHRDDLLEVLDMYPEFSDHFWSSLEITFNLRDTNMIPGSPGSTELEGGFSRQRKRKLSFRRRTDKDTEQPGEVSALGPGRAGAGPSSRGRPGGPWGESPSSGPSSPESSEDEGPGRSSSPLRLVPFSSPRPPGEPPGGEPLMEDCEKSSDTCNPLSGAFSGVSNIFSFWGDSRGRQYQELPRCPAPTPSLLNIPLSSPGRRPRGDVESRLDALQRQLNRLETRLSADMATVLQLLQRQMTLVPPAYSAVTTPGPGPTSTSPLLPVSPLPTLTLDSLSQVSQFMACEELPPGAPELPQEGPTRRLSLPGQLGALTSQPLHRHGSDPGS

Experiment [4] concerns the target Cytochrome P450 3A4 (Homo sapiens) (UniProt P08684). Kind of experiment: Cytochrome P450 Family 3 Subfamily A Member 4 (CYP3A4) small molecule antagonists: luciferase reporter qHTS assay (AID 1671201). Also: nearly all actives have a fitted effect of over 50% in size. As to activity change, negative = inhibition: series mostly up to about 120 µM. The gist of the method:
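Enzyme and proluciferin substrate are mixed with test chemicals for 10 min, then NADPH regeneration system drives turnover for 1 h at room temperature. A detection reagent halts the reaction; luminescence after 20 min gives relative activity.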

The target in experiment [5] is Cytochrome P450 1A2 (Homo sapiens) (UniProt P05177). Kind of experiment: Cytochrome P450 Family 1 Subfamily A Member 2 (CYP1A2) small molecule antagonists: luciferase reporter qHTS assay (AID 1671199). Also: nearly all actives have a fitted effect of over 50% in size. As to activity change, negative = inhibition: series mostly up to about 120 µM. The gist of the method: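 Room-temperature CYP1A2 reaction with proluciferin substrate: compounds added from DMSO, 10 min preincubation, NADPH regeneration for 1 h. Luciferin detection reagent then added; luminescence recorded as RLU.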
Cytochrome P450 1A2 (Homo sapiens), sequence (P05177 whole entry, looked up): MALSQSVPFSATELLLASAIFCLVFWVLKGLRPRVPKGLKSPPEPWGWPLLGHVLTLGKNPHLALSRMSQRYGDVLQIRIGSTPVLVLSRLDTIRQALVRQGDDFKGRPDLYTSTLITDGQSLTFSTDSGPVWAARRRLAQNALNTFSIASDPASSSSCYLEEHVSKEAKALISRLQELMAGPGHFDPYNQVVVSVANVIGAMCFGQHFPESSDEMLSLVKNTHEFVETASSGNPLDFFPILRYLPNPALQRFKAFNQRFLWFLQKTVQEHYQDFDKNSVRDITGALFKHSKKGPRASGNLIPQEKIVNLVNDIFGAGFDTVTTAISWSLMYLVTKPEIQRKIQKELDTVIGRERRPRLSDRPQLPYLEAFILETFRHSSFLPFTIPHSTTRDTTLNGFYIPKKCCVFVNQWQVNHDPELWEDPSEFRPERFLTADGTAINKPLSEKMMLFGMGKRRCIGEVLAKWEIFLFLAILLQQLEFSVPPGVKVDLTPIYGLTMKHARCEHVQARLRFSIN

Records with an inconclusive call do not appear. Values without a mark were called inactive. The source made the active and inactive calls. Calls follow the shape of the dose curve; as a rule, active = well fitted curve in the direction sought with a large enough effect in the repeat runs; inconclusive = weak or mixed curves; inactive = no such curve, though single readings can be large; an effect the other way counts as inactive or inconclusive.
% is scaled to controls: 0 for no effect and ±100 for the full control effect; potency is read from the fitted curve at half-maximal effect.

Cytochrome P450 2C9 (Homo sapiens), sequence (P11712 whole entry, looked up): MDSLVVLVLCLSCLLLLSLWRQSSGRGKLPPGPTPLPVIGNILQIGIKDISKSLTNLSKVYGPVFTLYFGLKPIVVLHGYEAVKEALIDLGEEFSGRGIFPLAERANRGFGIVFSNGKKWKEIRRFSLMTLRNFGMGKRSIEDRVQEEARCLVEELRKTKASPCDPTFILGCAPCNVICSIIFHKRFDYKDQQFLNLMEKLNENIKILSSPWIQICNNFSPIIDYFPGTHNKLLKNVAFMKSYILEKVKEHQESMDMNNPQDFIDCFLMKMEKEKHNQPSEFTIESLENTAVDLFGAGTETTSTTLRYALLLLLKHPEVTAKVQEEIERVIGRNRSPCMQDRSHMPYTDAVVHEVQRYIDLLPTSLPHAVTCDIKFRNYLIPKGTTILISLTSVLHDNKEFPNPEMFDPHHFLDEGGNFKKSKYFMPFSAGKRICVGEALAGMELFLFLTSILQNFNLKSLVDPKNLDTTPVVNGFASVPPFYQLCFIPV
Cytochrome P450 3A4 (Homo sapiens), sequence (P08684 whole entry, looked up): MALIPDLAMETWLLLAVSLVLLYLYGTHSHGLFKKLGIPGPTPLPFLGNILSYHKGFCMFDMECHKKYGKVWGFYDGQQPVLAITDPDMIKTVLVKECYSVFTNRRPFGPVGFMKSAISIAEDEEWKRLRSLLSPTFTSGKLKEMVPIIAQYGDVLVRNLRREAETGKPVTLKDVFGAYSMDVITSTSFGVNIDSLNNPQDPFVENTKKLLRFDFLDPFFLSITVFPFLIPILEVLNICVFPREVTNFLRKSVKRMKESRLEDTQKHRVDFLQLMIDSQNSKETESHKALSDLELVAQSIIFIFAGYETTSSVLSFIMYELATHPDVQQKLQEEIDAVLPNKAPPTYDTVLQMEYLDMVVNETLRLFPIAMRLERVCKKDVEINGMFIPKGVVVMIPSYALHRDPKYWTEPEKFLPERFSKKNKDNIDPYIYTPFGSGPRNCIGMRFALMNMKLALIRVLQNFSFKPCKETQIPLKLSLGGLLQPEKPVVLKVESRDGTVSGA

On to `O=C1C(O)=C(O)C(=O)C(O)=C1O`, for which the Potency result in experiment [1], in experiment [2], in experiment [3] and in experiment [4] was “inactive” each time.
As for `CN(C)c1ccc(/C=C/c2ccc([N+](=O)[O-])cc2)cc1`, the activity change, negative = inhibition in experiment [1] was 15.9% [at 10.5 µM]; in experiment [2] it was -1.18% [at 10.5 µM]; in experiment [3], 3.51% [at 6.97 µM]; in experiment [4], 3.87% [at 10.5 µM].
In the case of `C=C1[C@H]2CC[C@@H]3[C@H]2C(C)(C)CCC[C@]13C`, the Potency result in experiment [1], in experiment [2], in experiment [3] and in experiment [4] was “inactive” each time.
As to `O=C(NCC1CN(c2ccc(N3CCOCC3=O)cc2)C(=O)O1)c1ccc(Cl)s1` (configuration not stated), the Potency result in experiment [1] and in experiment [4] was “inactive” each time. The Potency in experiment [2] is 9.77 µM (active).
On to `CC[N+]1(CC)CCC(=C(c2ccccc2)c2ccccc2)C1C` (configuration not stated), for which the Potency entry in experiment [1], in experiment [2], in experiment [5] and in experiment [4] was “inactive” in each case.
Consider `COC(=O)c1ccc(I)cc1S(=O)(=O)NC(=O)Nc1nc(C)nc(OC)n1`, for which the Potency result in experiment [1], in experiment [3] and in experiment [4] was “inactive” throughout. Besides, the Potency in experiment [2] was 34.1 µM (active).
For `CCOC(=O)c1cccnc1`, the Potency entry in experiment [1], in experiment [2], in experiment [3] and in experiment [4] was “inactive” throughout.
Regarding `O=C(O)CC(=O)C(=O)O`, the Potency in experiment [1] is 56.6 µM (active). Besides, the Potency entry in experiment [2], in experiment [3] and in experiment [4] was “inactive” each time.
`CCCCCCCC#N`: the Potency result in experiment [1], in experiment [2], in experiment [3] and in experiment [4] was “inactive” in each case.
For `CC(C)C[C@H]1C(=O)N2CCC[C@H]2[C@]2(O)O[C@](NC(=O)[C@@H]3C=C4c5cccc6[nH]c(Br)c(c56)C[C@H]4N(C)C3)(C(C)C)C(=O)N12`, in experiment [1], the Potency was 21.4 µM (active). In addition, the Potency entry in experiment [5] and in experiment [3] was “inactive” throughout.
Turning to `CCOCC(O)COc1ccc(NC(=O)CC[S+](C)C)cc1` (configuration not stated), the Potency result in experiment [1], in experiment [2], in experiment [3] and in experiment [4] was “inactive” each time.
In the case of `C=CC(=O)OCCOCCOCCOCCOC(=O)C=C`, the Potency result in experiment [1], in experiment [2] and in experiment [3] was “inactive” each time.
For the compound `O=C1c2ccccc2S(=O)(=O)N1CCCCN1CCN(c2ncccn2)CC1`, the Potency result in experiment [1], in experiment [5] and in experiment [4] was “inactive” in each case. Further, the Potency in experiment [2] is 15.5 µM (active).
Turning to `OCc1cc(C(O)CNCCCCCCOCCCCc2ccccc2)ccc1O` (configuration not stated), the Potency result in experiment [1] and in experiment [5] was “inactive” throughout. Moreover, in experiment [3], the Potency is 2.68 µM (active).
Turning to `CCCCCCCCCCCCN1CCCCCC1=O`, the Potency entry in experiment [1], in experiment [3] and in experiment [4] was “inactive” throughout. Also, in experiment [2], the Potency is 31.7 µM (active).
As to `COc1cc2nc(N3CCN(C(=O)C4COc5ccccc5O4)CC3)nc(N)c2cc1OC` (configuration not stated), the Potency entry in experiment [1] and in experiment [5] was “inactive” in each case.
As to `ClCCOCCOCCCl`, the Potency result in experiment [1], in experiment [2] and in experiment [4] was “inactive” throughout.
Regarding `COc1cccc(N(C)C(=S)Oc2ccc3c(c2)CCCC3)n1`, the Potency in experiment [1] is 2.75 µM (active); in experiment [5], 24.5 µM (active).
As for `COCC(C)OC(C)=O` (configuration not stated), the Potency entry in experiment [1], in experiment [2], in experiment [3] and in experiment [4] was “inactive” throughout.
For `CCCCCCCCCOS(=O)(=O)O`, the results for the Potency in experiment [1] and in experiment [2] were 79.6 µM (active) and 22.4 µM (active), respectively. Also, in experiment [4], the Potency result is “inactive”.
On the same counts, the results for `CC1=CC[C@H](C(C)C)C=C1` are 39.9 µM (active), 39.9 µM (active) and 28.3 µM (active).
With `CCN(CC)CCNC(=O)c1cc(Br)c(N)cc1OC`, the Potency result in experiment [1], in experiment [2] and in experiment [4] was “inactive” throughout.
`C#Cc1cccc(Nc2ncnc3cc(OCCOC)c(OCCOC)cc23)c1`: the Potency entry in experiment [1], in experiment [5] and in experiment [3] was “inactive” in each case.
Take `CCCCCCCN`: the Potency entry in experiment [1], in experiment [2] and in experiment [4] was “inactive” throughout.
As for `CCCCCCCCCCCCCCCCOS(=O)(=O)O`, the Potency entry in experiment [1], in experiment [5] and in experiment [4] was “inactive” in each case.
As for `C[C@@H]1C[C@H]2O[C@@]3(O[C@@H]2C(C)(C)O)[C@H](O)[C@@]2(C)[C@@H]4CC[C@H]5C(C)(C)[C@@H](O[C@@H]6OC[C@@H](O)[C@H](O)[C@H]6O)CC[C@@]56C[C@@]46CC[C@]2(C)[C@@H]13`, the Potency entry in experiment [1] and in experiment [3] was “inactive” in each case.
Turning to `CCCCCCCCCCCC(=O)OC[C@@H](O)[C@H]1OC[C@H](OCCO)[C@H]1OCCO`, the Potency entry in experiment [1], in experiment [5] and in experiment [3] was “inactive” throughout. For the same compound, the Potency in experiment [4] was 17.4 µM (active).
As to `C/C=C/C=C/CO`, the Potency result in experiment [1], in experiment [5] and in experiment [3] was “inactive” in each case. Also, the Potency in experiment [4] was 63.3 µM (active).
Regarding `CCN(CC)CCOC(=O)C(c1ccccc1)C1CCCCC1` (configuration not stated), in experiment [2], the Potency result is “inactive”. Also, the Potency in experiment [5] is 3.63 µM (active); in experiment [3] it was 6.01 µM (active).
With `Nc1cccc(S(=O)(=O)c2cccc(N)c2)c1`, the Potency in experiment [1] is 35.6 µM (active); in experiment [4], 10 µM (active). In addition, the Potency entry in experiment [5] and in experiment [3] was “inactive” each time.
Turning to `CCCCCCc1ccc(-c2ccc(C#N)cc2)cc1`, the Potency was 44 µM (active) in experiment [1] and 31.2 µM (active) in experiment [5]. Besides, the Potency entry in experiment [4] was “inactive”.
As to `Cc1ccc(C(C)OC(=O)C2(C)CCC(C(=O)O)C2(C)C)cc1` (configuration not stated), the Potency result in experiment [1], in experiment [5], in experiment [3] and in experiment [4] was “inactive” in each case.
With `CCCCCCCC/C=C\CCCCCCCC(=O)OCC`, the Potency in experiment [2] was 71 µM (active).
As to `C[Si](C)(CCCN)O[Si](C)(C)CCCN`, the values for the Potency in experiment [1], in experiment [5] and in experiment [4] were 39.9 µM (active), 25.2 µM (active) and 2.52 µM (active), respectively. The Potency result in experiment [3] is “inactive”.
Regarding `CCC(=O)O[C@]1(C(=O)CCl)[C@@H](C)C[C@H]2[C@@H]3CCC4=CC(=O)C=C[C@]4(C)[C@@]3(F)[C@@H](O)C[C@@]21C`, the Potency in experiment [2] is 30.9 µM (active). The Potency entry in experiment [5] and in experiment [3] was “inactive” throughout.
